Several values for one entry are separate records, joined by “and”; a condition that tells them apart may be missing. Identical values can stand only once. Inconclusive results are not listed. A call without a number means that no potency is given here. Activity calls are given as the source filed them. Unless noted, calls follow the shape of the dose curve; as a rule, active = well fitted curve in the direction sought with a large enough effect in the repeat runs; inconclusive = weak or mixed curves; inactive = no such curve, though single readings can be large; an effect the other way counts as inactive or inconclusive.
Experiments:
[1] = qHTS assay to identify small molecule that activate the aryl hydrocarbon receptor (AhR) signaling pathway - cell viability counter screen (AID 743086); also: nearly all actives have a fitted effect of over 45% in size; also: potency is read from the fitted curve at half-maximal effect
Outline: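 Cytotoxicity counter screen: CellTiter-Fluor signal (30 min, 37 C) in 4000 HepG2 cells/well carrying the DRE-luciferase reporter, following 24 h compound exposure at 37 C.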

[2] = target: Peroxisome proliferator-activated receptor gamma (Homo sapiens) (UniProt P37231); test: qHTS assay to identify small molecule agonists of the peroxisome proliferator-activated receptor gamma (PPARg) signaling pathway (AID 743094; active = well fitted activation curve with a large enough effect in the signal ratio in the repeat runs, not every such curve was filed as active; the % refers to the signal ratio)
Chain of Peroxisome proliferator-activated receptor gamma (Homo sapiens) (P37231 whole entry, looked up): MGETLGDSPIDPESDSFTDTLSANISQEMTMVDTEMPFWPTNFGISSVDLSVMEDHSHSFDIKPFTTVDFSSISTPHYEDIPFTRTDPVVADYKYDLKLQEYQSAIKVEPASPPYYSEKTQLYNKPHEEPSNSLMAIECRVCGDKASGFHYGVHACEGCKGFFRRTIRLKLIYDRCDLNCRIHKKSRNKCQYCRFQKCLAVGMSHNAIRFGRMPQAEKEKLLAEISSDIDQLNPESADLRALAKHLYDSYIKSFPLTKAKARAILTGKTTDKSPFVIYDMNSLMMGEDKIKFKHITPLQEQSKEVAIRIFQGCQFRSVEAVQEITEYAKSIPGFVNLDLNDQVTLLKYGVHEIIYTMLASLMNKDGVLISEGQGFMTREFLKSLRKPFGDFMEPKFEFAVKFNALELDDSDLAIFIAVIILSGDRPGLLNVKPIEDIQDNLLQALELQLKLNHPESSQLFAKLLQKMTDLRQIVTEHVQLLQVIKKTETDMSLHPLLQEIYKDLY
Outline: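 Quantitative HTS agonist mode: stable HEK293H line with UAS-beta-lactamase reporter under PPARg control, 17 h compound exposure at 37C, fluorescence after 1 h FRET substrate loading at room temperature.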

[3] = qHTS assay to identify small molecule antagonists of the peroxisome proliferator-activated receptor gamma (PPARg) signaling pathway - cell viability counter screen (AID 743194); also: nearly all actives have a fitted effect of over 55% in size; also: potency is read from the fitted curve at half-maximal effect
Outline: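 Viability was measured as CellTiter-Glo luminescence in GeneBLAzer PPARg UAS-bla HEK293H cells. These cells had been exposed 17 h at 37 C to compounds together with rosiglitazone at 50 nM final, with the beta-lactamase readout taken in the same wells.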

[4] = qHTS assay for small molecule agonists of the antioxidant response element (ARE) signaling pathway (AID 743202; active = well fitted activation curve with a large enough effect in the signal ratio in the repeat runs, not every such curve was filed as active; the % refers to the signal ratio; also: potency is read from the fitted curve at half-maximal effect)
Outline: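 Quantitative high-throughput format in HepG2 cells bearing an integrated ARE-beta-lactamase reporter. Compound exposure lasted 16 h at 37 C, and fluorescence was read 2 h after adding LiveBLAzer B/G substrate at room temperature.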

[5] = qHTS assay for small molecule agonists of the antioxidant response element (ARE) signaling pathway - cell viability counter screen (AID 743203; calls by dose curve; also: nearly all actives have a fitted effect of over 55% in size; also: potency is read from the fitted curve at half-maximal effect)
Outline: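 Seeded at 2,000 cells/well, ARE-bla HepG2 cells were incubated 5 hrs before compound addition. After 16 hrs of treatment at 37C with 5% CO2, CellTiter-Glo reagent was added and luminescence read 30 min later.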

[6] = qHTS assay for small molecule activators of the heat shock response signaling pathway - cell viability counter screen (AID 743209); also: nearly all actives have a fitted effect of over 50% in size; also: potency is read from the fitted curve at half-maximal effect
Outline: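 First, HSE-bla HeLa cells were seeded at 1500 cells/well and kept overnight at 37 C. Next, compounds were pinned in and incubated 5 h. After the FRET substrate step, CellTiter-Glo was added and luminescence read 30 min later.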

[7] = qHTS assay to identify small molecule agonists of the peroxisome proliferator-activated receptor delta (PPARd) signaling pathway - cell viability counter screen (AID 743211); also: nearly all actives have a fitted effect of over 55% in size; also: potency is read from the fitted curve at half-maximal effect
Outline: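 Viability was measured as CellTiter-Glo luminescence (30 min, room temperature) in the same wells as the beta-lactamase readout. GeneBLAzer PPARd UAS-bla HEK293H cells received compound after 5 h plating and were incubated 17 h at 37 C.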

[8] = target: Peroxisome proliferator-activated receptor gamma (Homo sapiens) (UniProt P37231); test: qHTS assay to identify small molecule antagonists of the peroxisome proliferator-activated receptor gamma (PPARg) signaling pathway (AID 743191; calls by dose curve; also: nearly all actives have a fitted effect of over 30% in size; also: potency is read from the fitted curve at half-maximal effect)
Outline: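 Beta-lactamase reporter under UAS control in HEK293H PPARg-bla cells; compound treatment 17 h at 37C. Read-out: fluorescence intensity after 1 h room-temperature incubation with LiveBLAzer B/G FRET substrate.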

[9] = qHTS assay for small molecule activators of the heat shock response signaling pathway (AID 743210; active = well fitted activation curve with a large enough effect in the signal ratio in the repeat runs, with a control signal flat, not every such curve was filed as active; the % refers to the signal ratio;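 also: HeLa cells with beta-lactamase reporter driven by heat shock elements; series mostly up to about 63 µM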)
Outline: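 HeLa HSE-bla cells, overnight plating; cpd in DMSO 5 h, 37 C; LiveBLAzer B/G FRET substrate 2.5 h RT; fluorescence intensity read.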

For `NC(=O)C(=O)N/N=C/c1ccc([N+](=O)[O-])o1`, the Potency [1] was “inactive”, the Potency [2] was “inactive” and the Potency [3] was “inactive”. For the same compound, the Potency [4] was 29.8 µM (active) and the Potency [5] was “inactive”.

In the case of `NC1(c2ccc(-c3nc4ccn5c(=O)[nH]nc5c4cc3-c3ccccc3)cc2)CCC1`, the Potency [3] is reported as 4.22 µM (active), the Potency [6] is reported as “inactive” and the Potency [7] is reported as 26.6 µM (active).

With `c1cc(OCC2CO2)cc(OCC2CO2)c1` (centres undefined) the Potency [3] was “inactive”, the Potency [4] was 30.4 µM (active) and the Potency [5] was “inactive”. The Potency [6] was “inactive”.

With `COc1ccc(-n2nc(CCC(=O)N(C)O)cc2-c2ccc(Cl)cc2)cc1` the Potency [8] was 3.76 µM (active), the Potency [3] was “inactive” and the Potency [5] was “inactive”.

For `CCCOc1sc(C(=O)N2CCC(c3cc(CN)ccc3F)CC2)c(C)c1Br`, the Potency [1] was 56 µM (active), the Potency [3] was 17.9 µM (active) and the Potency [5] was 17.7 µM (active). For the same compound, the Potency [6] was 40 µM (active).

In the case of `Cc1c(-c2ccc(O)cc2)n(Cc2ccc(OCCN3CCCCCC3)cc2)c2ccc(O)cc12`, the Potency [3] is reported as 29.8 µM (active), the Potency [6] is reported as “inactive” and the Potency [7] is reported as 26.6 µM (active).

With `CCCCCCCCCC(=O)N(C)C` the Potency [1] was “inactive”, the Potency [5] was “inactive” and the Potency [7] was “inactive”.

With `N#CSCSc1nc2ccccc2s1` the Potency [1] was “inactive”, the Potency [3] was 7.76 µM (active) and the Potency [5] was 30.6 µM (active).

With `CCCCCCCCCCOCC(O)CN` (centres undefined) the Potency [1] was “inactive” and the Potency [8] was “inactive”.

For `CCC1(c2cnc[nH]2)Cc2ccccc2C1`, the Potency [3] was “inactive”, the Potency [5] was “inactive” and the Potency [6] was “inactive”.

In the case of `CCCCCCOc1ccc(O)cc1`, the Potency [1] is reported as “inactive”, the Potency [4] is reported as 27.3 µM (active) and the Potency [5] is reported as “inactive”. The Potency [6] was “inactive”, the Potency [9] was “inactive” and the Potency [7] was “inactive”.

For `Cc1ccc(CCn2c3c(c4cc(Cl)ccc42)CN(C)CC3)cn1`, the Potency [3] was “inactive” and the Potency [5] was “inactive”.

For `COC(=O)C1=C(C)NC(C)=C(C(=O)OCCCN2CCC(c3ccccc3)(c3ccccc3)CC2)C1c1cccc([N+](=O)[O-])c1` (centres undefined), the Potency [1] was 29.8 µM (active), the Potency [3] was 33.5 µM (active) and the Potency [6] was “inactive”.

With `CCCN(CCc1cccs1)[C@H]1CCc2c(O)cccc2C1` the Potency [1] was “inactive”, the Potency [2] was “inactive” and the Potency [3] was “inactive”. For the same compound, the Potency [4] was “inactive”, the Potency [5] was “inactive” and the Potency [6] was “inactive”.

For `O=C1Nc2ccc(Cl)cc2[C@@](C#CC2CC2)(C(F)(F)F)O1`, the Potency [1] was “inactive”, the Potency [2] was “inactive” and the Potency [4] was 13.3 µM (active). The Potency [5] was “inactive”.

For `CC(C)(c1cc(Br)c(O)c(Br)c1)c1cc(Br)c(O)c(Br)c1`, the Potency [1] was “inactive”, the Potency [3] was 54.8 µM (active) and 43.5 µM (active) and 46.3 µM (active) and the Potency [4] was 23 µM (active). The Potency [5] was 60.9 µM (active) and 57.9 µM (active).

In the case of `CC(C)(c1cc(Br)c(OCCO)c(Br)c1)c1cc(Br)c(OCCO)c(Br)c1`, the Potency [1] is reported as “inactive”, the Potency [2] is reported as “inactive” and the Potency [3] is reported as 17 µM (active). The Potency [5] was 18.9 µM (active) and the Potency [6] was 17 µM (active).

With `CCCCCCOc1cc(C)c(O)c(C)c1C` the Potency [1] was “inactive”, the Potency [2] was “inactive” and the Potency [3] was “inactive”. The Potency [7] was “inactive”.

In the case of `Cc1cc(Nc2ccc(O)cc2)ccc1N`, the Potency [2] is reported as “inactive”, the Potency [3] is reported as 12.2 µM (active) and the Potency [6] is reported as “inactive”.

For `COC(=O)[C@]1(C)CCC[C@@]2(C)[C@H]1CC=C1C=C(C(C)C)CC[C@@H]12`, the Potency [1] was “inactive”, the Potency [3] was 54.9 µM (active) and the Potency [4] was 61.1 µM (active). For the same compound, the Potency [5] was “inactive”.

With `CN1[C@@H]2CC[C@@H]1CC(OC(=O)C(CO)c1ccccc1)C2` (some centres undefined) the Potency [1] was “inactive” and the Potency [3] was “inactive”.

For `Cc1ccc(-n2[nH]c(C)c(N=Nc3cccc(-c4cccc(C(=O)O)c4)c3O)c2=O)cc1C`, the Potency [3] was 2.37 µM (active), the Potency [5] was “inactive” and the Potency [6] was “inactive”. The Potency [7] was 26.6 µM (active).

With `CN(C)CCOC(c1ccccc1)c1ccccc1` (tested in a mixture with another compound) the Potency [1] was “inactive”, the Potency [3] was “inactive” and the Potency [4] was “inactive”. The Potency [5] was “inactive” and the Potency [6] was “inactive”.

For `C[C@]12CC[C@H]3C(=CCc4cc(O)ccc43)[C@@H]1CCC2=O`, the Potency [1] was “inactive”, the Potency [2] was “inactive” and the Potency [3] was “inactive”. For the same compound, the Potency [5] was “inactive”.

In the case of `COc1cccc(CCc2ccccc2OCC(CN(C)C)OC(=O)CCC(=O)O)c1` (centres undefined), the Potency [5] is reported as “inactive”.

With `CC(C)OC(=O)c1cc(C(=O)OC(C)C)cc([N+](=O)[O-])c1` the Potency [1] was “inactive” and the Potency [5] was “inactive”.

In the case of `CC1CCCCN1CCCOC(=O)c1ccc(OC2CCCCC2)cc1` (centres undefined), the Potency [5] is reported as “inactive”, the Potency [6] is reported as “inactive” and the Potency [9] is reported as “inactive”.

For `C/C=C/C(=O)Oc1c(CCCCCC(C)C)cc([N+](=O)[O-])cc1[N+](=O)[O-]`, the Potency [3] was 6.16 µM (active) and the Potency [5] was 8.63 µM (active).

In the case of `Nc1cc(Cl)c([N+](=O)[O-])cc1O`, the Potency [3] is reported as “inactive”, the Potency [5] is reported as “inactive” and the Potency [6] is reported as “inactive”.

In the case of `O=C1NCN(c2ccccc2)C12CCN(CCCC(c1ccc(F)cc1)c1ccc(F)cc1)CC2`, the Potency [1] is reported as “inactive”, the Potency [3] is reported as 26.6 µM (active) and the Potency [5] is reported as 29.8 µM (active). For the same compound, the Potency [7] was 21.1 µM (active).

Reference: PubChem BioAssay (Tox21)
